{"source": "ChEMBL document CHEMBL1157539", "about": "“Thousands of chemical starting points for antimalarial lead identification” (Nature, 2010)", "type_in_all_cases": "functional", "key": {"[1]": {"system": "Plasmodium falciparum", "experiment": "GSK_TCMDC: Inhibition of Plasmodium falciparum 3D7 in whole red blood cells, using parasite LDH activity as an index of growth. Test compounds present at 2uM"}, "[2]": {"system": "Plasmodium falciparum", "experiment": "GSK_TCMDC: Inhibition of Plasmodium falciparum Dd2 in whole red blood cells, using parasite LDH activity as an index of growth. Test compounds present at 2uM"}, "[3]": {"system": "HepG2", "experiment": "GSK_TCMDC: Percent inhibition of human HepG2 cell line. Test compounds present at 10uM."}}, "data": [{"compound": "Cc1ccccc1C1CCN(c2ncc(C(=O)Nc3ccccc3)cc2Cl)CC1.O=C(O)C(F)(F)F", "values": [{"measurement": "Inhibition", "setting": "[1]", "result": 83, "unit": "%"}, {"measurement": "Inhibition", "setting": "[2]", "result": 83, "unit": "%"}, {"measurement": "Inhibition", "setting": "[3]", "result": 29, "unit": "%"}]}, {"compound": "Nc1c2c(nc3ccc(Oc4ccc(Cl)cc4)cc13)CCCC2", "values": [{"measurement": "Inhibition", "setting": "[1]", "result": 100, "unit": "%"}, {"measurement": "Inhibition", "setting": "[2]", "result": 65, "unit": "%"}, {"measurement": "Inhibition", "setting": "[3]", "result": 42, "unit": "%"}]}, {"compound": "CC(C)CCN1CCC(Oc2ccc(NC(=O)c3ccccc3)cc2Cl)CC1.O=C(O)C(F)(F)F", "values": [{"measurement": "Inhibition", "setting": "[1]", "result": 87, "unit": "%"}, {"measurement": "Inhibition", "setting": "[2]", "result": 88, "unit": "%"}, {"measurement": "Inhibition", "setting": "[3]", "result": 17, "unit": "%"}]}, {"compound": "CC(C)CN(C)Cc1ccc(-c2ccc(-c3nc4ccccc4[nH]3)s2)cc1", "values": [{"measurement": "Inhibition", "setting": "[1]", "result": 97, "unit": "%"}, {"measurement": "Inhibition", "setting": "[2]", "result": 76, "unit": "%"}, {"measurement": "Inhibition", "setting": "[3]", "result": 8, "unit": "%"}]}, {"compound": "COc1ccc(NC(=O)Nc2ccc(C)c(-c3ccc(C(=O)Nc4ccncc4)cc3)c2)cc1", "values": [{"measurement": "Inhibition", "setting": "[1]", "result": 99, "unit": "%"}, {"measurement": "Inhibition", "setting": "[2]", "result": 50, "unit": "%"}, {"measurement": "Inhibition", "setting": "[3]", "result": 39, "unit": "%"}]}, {"compound": "CCn1cc(CN2CCCC(C(=O)Nc3ccc(-c4nc5ccccc5[nH]4)cc3)C2)c(C)n1", "note": "(stereo not given)", "values": [{"measurement": "Inhibition", "setting": "[1]", "result": 100, "unit": "%"}, {"measurement": "Inhibition", "setting": "[2]", "result": 28, "unit": "%"}, {"measurement": "Inhibition", "setting": "[3]", "result": 22, "unit": "%"}]}, {"compound": "CN(Cc1cccc(C#N)c1)C1CCN(c2cc(NC(=O)c3cccc(F)c3)ccn2)CC1.O=C(O)C(F)(F)F", "values": [{"measurement": "Inhibition", "setting": "[1]", "result": 98, "unit": "%"}, {"measurement": "Inhibition", "setting": "[2]", "result": 15, "unit": "%"}, {"measurement": "Inhibition", "setting": "[3]", "result": 0, "unit": "%"}]}, {"compound": "CCOc1cc(C(=O)N[C@@H](Cc2ccccc2)[C@H](O)CNCc2cc(OC)cc(OC)c2)cc(N2CCCCS2(=O)=O)c1.Cl", "values": [{"measurement": "Inhibition", "setting": "[1]", "result": 100, "unit": "%"}, {"measurement": "Inhibition", "setting": "[2]", "result": 98, "unit": "%"}, {"measurement": "Inhibition", "setting": "[3]", "result": 0, "unit": "%"}]}, {"compound": "O=C(O)C(F)(F)F.c1cc(-c2ccc(CN3CCCCC3)cc2)cc(-c2nc3ccccc3[nH]2)c1", "values": [{"measurement": "Inhibition", "setting": "[1]", "result": 100, "unit": "%"}, {"measurement": "Inhibition", "setting": "[2]", "result": 79, "unit": "%"}, {"measurement": "Inhibition", "setting": "[3]", "result": 39, "unit": "%"}]}, {"compound": "CCN(CC)c1nc(N)c2c(N)nc3c(c2c1C#N)C(=O)CN3Cc1ccccc1", "values": [{"measurement": "Inhibition", "setting": "[1]", "result": 96, "unit": "%"}, {"measurement": "Inhibition", "setting": "[2]", "result": 96, "unit": "%"}, {"measurement": "Inhibition", "setting": "[3]", "result": 26, "unit": "%"}]}]}
